Screening results as filed in PubChem.
TcdB inh: blocks C. difficile toxin B glycohydrolase activity; P18177; TcdB glycohydrolase enzymatic assay, plate reader; inhibition, % at 9.99 µM; hit rate 0.24% among 350,000; AID 652162; in the data active = inhibition above about 10%
Y pestis TopoI: Y. pestis Topo-I inhibition via cleavage products; Y. pestis Topo-I cleavage product accumulation, plate reader; activity, % at 10 µM; hit rate 0.064% among 360,000; in the data active = activity above about 50%, passing the limit was not always enough
GDH-TPI inh: GDH-TPI coupled enzyme inhibition counter-screen. GDH-TPI coupled enzyme counterscreen, NADH absorbance. inhibition, % at 4.8 µM. hit rate 1.2% among 360,000; in the data active = inhibition above about 30%;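 also: 0% = DMSO wells and 100% = wells lacking the enzyme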
PrPC surface inh: cell surface PrPC inhibition, primary TR-FRET screen | TR-FRET read-out | inhibition, % at 13.8 µM | hit rate 0.43% among 370,000; in the data active = inhibition above about 24%; also: 0% = median of the test wells and 100% = reference compound wells
FBA Mtb inh: inhibitors of M. tuberculosis fructose-bisphosphate aldolase; P9WQA3; purified M. tuberculosis FBA, fluorescence read-out; inhibition, % at 1 µM; hit rate 2.3% among 360,000; in the data active = inhibition above about 27%;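 also: 0% = vehicle and 100% = reference inhibitor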
The depositor's hits bear a star; . = no result shown; + = active, no number. Shown are actives, neighbours in structure and some others; about 3.2% of the full set was active somewhere.

SMILES | TcdB inh | Y pestis TopoI | GDH-TPI inh | PrPC surface inh | FBA Mtb inh
COCC#Cc1cnc2c(c1)C(=O)N([C@@H](C)CO)C[C@H](C)[C@@H](CN(C)S(=O)(=O)c1ccccc1)O2 | 0 | . | . | . | .
COC(=O)C(=NNc1c(C)n(C)n(-c2ccccc2)c1=O)C(=O)OC | . | 1 | 17 | -5 | -2
Cc1noc(/C=C/N(C)C)c1S(=O)(=O)N1CCCC(C(=O)NCCC2=CCCCC2)C1 (stereo unspecified) | 1 | 5 | 46* | 3 | -1
CCc1cc2c(CN3CCN(C)CC3)cc(=O)oc2cc1O | . | -7 | 11 | 8 | +
C[C@H]1CN([C@@H](C)CO)C(=O)c2cccc(NS(=O)(=O)c3ccc(Cl)cc3)c2O[C@@H]1CN(C)C(=O)Nc1ccc(F)cc1 | 1 | . | . | . | .
COc1ccc(/C=N/N2C(=N)SCC2=O)cc1 | 1 | -2 | 49* | -2 | 0
CCN1CCN(Cc2c(O)ccc3c(=O)c(-c4ccccc4OC)coc23)CC1 | . | -1 | 28 | 7 | 119*
C=CCn1c(-c2ccccc2)nc2nc3ccccc3nc21 | . | 16 | 39* | -11 | 126*
CNc1nc(SCc2ccc(C)cc2)nc2c1CCCC2 | . | 5 | 1 | 6 | -1
Cn1c(C(=O)N[C@@H](Cc2ccccc2)C(=O)NCCC(=O)O)cc2cc(Cl)ccc21 | 0 | -2 | 14 | 6 | 3
COc1cccc(/C=N/NC(=O)CNC(=O)c2ccncc2)c1O | -9 | -2 | 9 | -4 | -1
COc1ccc(-c2cnnc(N/N=C/c3ccc(O)c(OC)c3)n2)cc1 | . | -2 | 55* | -20 | -1
N#Cc1c(-c2ccc(Cl)cc2)c2c([nH]c1=O)-c1ccccc1OC2 | -1 | -5 | 21 | -1 | 184*
COc1ccccc1NC(=O)c1sc2nc(Cc3ccccc3)cc(C(F)(F)F)c2c1N | 1 | 7 | 8 | . | 1
C=C(Cl)COc1ccc2c(CCCC)cc(=O)oc2c1 | . | 6 | 2 | 5 | 24
COC(=O)c1ccccc1N/C=C1\CCc2c(c(C)nn2-c2ccccn2)C1=O | . | 21 | 32* | 5 | 9
Cc1noc(C)c1S(=O)(=O)Nc1ccc2c(c1)CC(=O)N([C@H](C)CO)C[C@H](C)[C@@H](CN(C)C(=O)NC1CCCCC1)O2 | 0 | . | . | . | .
Cc1c(/C=C/C(=O)c2ccc(O)cc2)cnn1C | . | -5 | 39* | 2 | 2
CCCc1[nH]n(-c2ccc([N+](=O)[O-])cc2)c(=O)c1C(C)=NCc1ccncc1 | 1 | 3 | 20 | 1 | 10
CCCC(O)(c1ccc(OC)cc1)C(CN1CCOCC1)c1ccc(Cl)cc1 (stereo unspecified) | -11 | 23 | 2 | -5 | 16
C[C@@H]1CN([C@H](C)CO)C(=O)c2cccc(N(C)C)c2O[C@@H]1CN(C)C(=O)Nc1ccc(C(F)(F)F)cc1 | 13* | . | . | . | .
COc1ccc(-n2c(/C=C(\C)O)nc(=O)c3c(C)cc(C)nc32)cc1 | . | 2 | 59* | 2 | 6
BrC(=C\c1ccccc1)/C=N/Nc1nc(N2CCOCC2)nc(N2CCOCC2)n1 | 0 | -2 | 31* | -19 | -1
CCOc1cc(/C=C2/SC(=O)N(CC(=O)N3CCc4ccccc4C3)C2=O)ccc1OCC(=O)O | . | 10 | 34* | -38 | -2
COCCn1c(C)cc2c(c1=O)C(c1ccco1)C(C#N)=C(N)O2 (stereo unspecified) | . | 2 | 6 | -3 | 49*
SMILES | TcdB inh | Y pestis TopoI | GDH-TPI inh | PrPC surface inh | FBA Mtb inh
O=C(OCC(=O)N1CCC(Cc2ccccc2)CC1)c1ccccc1O | 3 | 19 | 6 | 1 | -1
O=C(CCc1ccccc1)Nc1ccc(N2CCOCC2)cc1 | . | -4 | 9 | 1 | 3
CCC(=O)N1N=C(c2ccc(NS(=O)(=O)CC)cc2)CC1c1ccc(C)cc1 (stereo unspecified) | -3 | -10 | 5 | 15 | +
COc1ccc(NC(=O)N(C)C[C@H]2Oc3ccc(NC(=O)Nc4cccc5ccccc45)cc3CC(=O)N([C@H](C)CO)C[C@@H]2C)cc1 | -11 | . | . | . | .
Cc1c(-c2ccccc2)nc2ccccc2c1C(=O)Oc1ccc([N+](=O)[O-])cc1 | . | -5 | 13 | -1 | 0
Cc1cc(OCC(=O)NCC(O)c2ccccc2)c2c3c(c(=O)oc2c1)CCCC3 (stereo unspecified) | 1 | 0 | 7 | -3 | 12
COc1ccc(-c2cnc3c(c2)C(=O)N([C@@H](C)CO)C[C@@H](C)[C@H](CN(C)C(=O)Cc2ccccc2)O3)cc1 | -6 | . | . | . | .
COC(=O)C1(CCSC)NC(c2ccc(O)cc2)C2C(=O)N(c3ccc(F)cc3)C(=O)C21 (stereo unspecified) | 2 | -9 | 8 | 13 | 114*
C[C@@H]1CN([C@H](C)CO)C(=O)c2cc(NC(=O)NC3CCCCC3)ccc2O[C@@H](C)CCCCO[C@@H]1CN(C)S(=O)(=O)c1ccc(Cl)cc1 | 1 | . | . | . | .
Cc1cc(-n2c(=O)c(C#N)cc3c(=O)n4cccc(C)c4nc32)no1 | . | 0 | -7 | -20 | +
C[C@@H]1CN([C@@H](C)CO)C(=O)Cc2cc(NC(=O)Cn3cnnn3)ccc2O[C@H]1CN(C)Cc1ccncc1 | 0 | . | . | . | .
C[C@@H]1CN([C@@H](C)CO)C(=O)c2cc(-c3ccc(C(=O)N(C)C)cc3)cnc2O[C@@H]1CN(C)C(=O)C1CC1 | 0 | . | . | . | .
CC=Cc1ccc2n(c1=O)C[C@@H]1[C@@H](CO)[C@H](C(=O)NCCC)N(C(=O)c3cccnc3)[C@H]21 (mixture of isomers) | 0 | . | . | . | .
O=C1OCCN1C(=O)[C@H]1[C@H](c2ccc(Cl)cc2)C(c2ccc(F)cc2)=NN1c1ccc(Br)cc1 | 0 | -6 | 31* | -5 | 55*
C[C@@H]1CCCCO[C@H](CN(C)Cc2ccc(Cl)c(Cl)c2)[C@@H](C)CN([C@@H](C)CO)C(=O)c2cc(NS(=O)(=O)c3cn(C)cn3)ccc2O1 | 1 | . | . | . | .
Oc1c(Cl)c(Cl)c2ncccc2c1Cl | 1 | 1 | 2 | -10 | 2
O=C(NCCCN1CCOCC1)/C(=C/c1ccc(-c2cccc([N+](=O)[O-])c2)o1)NC(=O)c1ccccc1 | -1 | -4 | 40* | -33 | -4
CCn1c(C)nc2cc(C(=O)N/N=C/c3ccc(OC)c(O)c3)ccc21 | 11* | -7 | 39* | -11 | -1
COc1cccc(-n2c(SCC(=O)N3CCOCC3)nc3c([nH]c4ccccc43)c2=O)c1 | . | -1 | 33* | -1 | 0
C[C@H](NC(=O)C[C@H]1C[C@H]2c3cc(NC(=O)NC4CCCC4)ccc3O[C@H]2[C@H](CO)O1)c1ccccc1 | -1 | . | . | . | .
COc1ccc2c3c([nH]c2c1)[C@@H](CO)N(C(=O)NC(C)C)CC31CN(C(=O)C2CCCCC2)C1 | 1 | . | . | . | .
Cc1c(OCC(=O)N2CCC(C(N)=O)CC2)ccc2c3c(c(=O)oc12)CCCC3 | 0 | 2 | 10 | 7 | 18
Cc1cccc2cc(C#N)c(SCC(=O)NNC(=O)Cc3ccccc3)nc12 | . | -5 | 7 | 2 | 7
CCC(C)[C@H](NC(=O)C1CC(=O)N(c2ccc3c(c2)OCCO3)C1)C(=O)NC1CCCC1 (stereo partly specified) | 3 | 3 | -11 | 8 | 2
Cn1cnc([N+](=O)[O-])c1NC(C)(C)C | . | -8 | 6 | -4 | 2
SMILES | TcdB inh | Y pestis TopoI | GDH-TPI inh | PrPC surface inh | FBA Mtb inh
COc1cc(/C=C/C(=O)OCC(=O)N(C)Cc2ccccc2)ccc1O | 11* | 16 | 12 | -4 | 1
CCc1ccc(/C=N/NC(=O)c2c[nH]c3ccccc23)s1 | . | -4 | 50* | -1 | 3
CCCCn1c(N)c(C(=O)OCC2CCCO2)c2nc3ccccc3nc21 (stereo unspecified) | 1 | 14 | 18 | . | +
COC(=O)CNC(=O)CSc1nc2sc(-c3ccccc3)cc2c(=O)n1-c1ccccc1 | 1 | 5 | 47* | -4 | 1
CN(C)N=Nc1nc2c(c(=O)n(C)c(=O)n2C)n1CC1CO1 (stereo unspecified) | 2 | 3 | 35* | -6 | -2
O=C(C1CCCCC1)N1C[C@@H]2O[C@H](CNS(=O)(=O)c3ccccc3F)CC[C@@H]21 | -1 | . | . | . | .
C[C@@H]1CCCCO[C@@H](CN(C)S(=O)(=O)c2ccccc2)[C@H](C)CN([C@H](C)CO)C(=O)c2cc(NC(=O)C3CCCCC3)ccc2O1 | -1 | . | . | . | .
